The results in this text go back to PubChem BioAssay (NCATS).

Assay [1] deals with Aldehyde dehydrogenase, mitochondrial (Homo sapiens) (UniProt P05091). Kind of assay: qHTS for Inhibitors of the Aldehyde Dehydrogenase Family (ALDH2) Primary screen (AID 2061308). Also: nearly all actives have a fitted effect of over 55% in size.
The target in assay [2] is Retinaldehyde dehydrogenase 3 (Homo sapiens) (UniProt P47895). Kind of assay: qHTS for Inhibitors of the Aldehyde Dehydrogenase Family (ALDH1A3) Primary screen (AID 2061315).

Results filed as inconclusive are left out. Where a call stands in place of a potency, no number is given. Calls of active or inactive are those of the source. Calls follow the shape of the dose curve; as a rule, active = well fitted curve in the direction sought with a large enough effect; inconclusive = small, poorly fitted or top-dose-only effect, or another doubt; inactive = no such curve, though single readings can be large; an effect the other way counts as inactive or inconclusive.

For `O=C1CCCC2=C1C(c1cccc(F)c1)N=C(Nc1nc3ccccc3o1)N2` (stereo not drawn), the Potency entry in assay [1] and in assay [2] was “inactive” in each case.
Take `C/C=C/C(=O)OC1/C=C/C(O)C(OC(C)=O)CCC(=O)OC1C` (stereo not drawn): the Potency result in assay [1] and in assay [2] was “inactive” in each case.
Consider `O=C(/C=C/c1ccccc1)OCC1=CC[C@@H]2C(C(=O)O)=CO[C@@H](O[C@@H]3O[C@H](CO)[C@@H](O)[C@H](O)[C@H]3O)[C@H]12`, for which the Potency result in assay [1] and in assay [2] was “inactive” in each case.
In the case of `Cc1cc(C)n2ncc(C(=O)Nc3ccc4c(c3)OCCO4)c2n1`, the Potency entry in assay [1] and in assay [2] was “inactive” throughout.
As for `COc1ccc(C(=O)N(Cc2ccccc2)Cc2ccccc2)cc1COc1ccc(NC(C)=O)cc1`, the Potency result in assay [1] and in assay [2] was “inactive” throughout.
On to `CCc1ccc(NC(=O)c2cnn3c(C)cc(C)nc23)cc1`, for which the Potency result in assay [1] and in assay [2] was “inactive” throughout.
As for `Cc1ccc(NC(=O)CSc2nnc(-c3cccc([S+](=O)([O-])N4CCCC4)c3)n2-c2ccccc2)cc1`, the Potency entry in assay [1] and in assay [2] was “inactive” each time.
Regarding `O=C(Nc1ccc([S+](=O)([O-])Nc2nccs2)cc1)C1CCNCC1`, the Potency result in assay [1] and in assay [2] was “inactive” in each case.
For `CCC(=O)NC(c1cc(Cl)c2cccnc2c1O)C(C)C` (stereo not drawn), the Potency entry in assay [1] and in assay [2] was “inactive” throughout.
Take `O=C(/C=C/c1ccccc1Br)NCCc1nc2ccccc2[nH]1`: the Potency entry in assay [1] and in assay [2] was “inactive” in each case.
As to `O=C(c1ccc2c(c1)ncn2-c1cccc(C(F)(F)F)c1)N1CCCCC1`, the Potency result in assay [1] and in assay [2] was “inactive” in each case.
`Cc1noc(CN(C)c2ncnc3ccc(-c4ccc5c(c4)OCO5)cc23)n1`: the Potency entry in assay [1] and in assay [2] was “inactive” in each case.
As for `Cc1cc2c(s1)c1cnn(Cc3ccccc3F)c(=O)c1n2C`, the Potency result in assay [1] and in assay [2] was “inactive” throughout.
On to `Cc1ccc(OCCn2c(CCNC(=O)c3ccsc3)nc3ccccc32)cc1`, for which the Potency result in assay [1] and in assay [2] was “inactive” throughout.
On to `Cc1nc(C)c(-c2ccc3ncnc(NCCc4cnc[nH]4)c3c2)s1`, for which the Potency result in assay [1] and in assay [2] was “inactive” each time.
Take `Cc1sc(NC(=O)Cc2ccc3c(c2)OCO3)nc1-c1ccc2c(c1)CCN2C(=O)C1CCCCC1`: the Potency result in assay [1] and in assay [2] was “inactive” each time.
For `O=S1(=O)N=C(OCc2ccccc2)c2ccccc21`, the Potency result in assay [1] and in assay [2] was “inactive” in each case.
In the case of `CC(=O)N1CCCc2cc(S(=O)(=O)Nc3ccc(C)c(C)c3)ccc21`, the Potency result in assay [1] and in assay [2] was “inactive” throughout.
Take `COc1cc(O)c(C(CC(=O)N2CCCC(c3ccccc3)C2)c2ccc3c(c2)OCO3)c(OC)c1` (stereo not drawn): the Potency result in assay [1] and in assay [2] was “inactive” each time.
Regarding `Cc1cnc(-c2ccccc2C(C)C)nc1N(C)Cc1ccc(-c2cccnc2)cc1`, the Potency entry in assay [1] and in assay [2] was “inactive” each time.
As for `Cc1ccc(-c2nc3c(c(SCC(=O)Nc4cccc(C(=O)O)c4)n2)Cc2cccc(C)c2O3)cc1`, the Potency entry in assay [1] and in assay [2] was “inactive” throughout.
In the case of `CSc1ccccc1-c1ccc(Nc2nc(-c3ccncc3)nc3ccccc23)cc1F`, the Potency entry in assay [1] and in assay [2] was “inactive” each time.
For `COc1cc(O)c(C(CC(=O)N2CCCC(C(=O)c3ccccc3)C2)c2ccc3c(c2)OCO3)c(OC)c1` (stereo not drawn), the Potency entry in assay [1] and in assay [2] was “inactive” in each case.
In the case of `Cc1cc(-c2nc(Nc3ccc(F)c(F)c3)c3ccccc3n2)ccn1`, the Potency entry in assay [1] and in assay [2] was “inactive” in each case.
Consider `Cc1cc(-c2ccccc2)nc2c(C(=O)Nc3ccc4c(c3)CCC4)cnn12`, for which the Potency entry in assay [1] and in assay [2] was “inactive” throughout.
For the compound `COc1ccc(C2c3c(N)nc(CCCc4ccccc4)nc3Oc3ccc4ccccc4c32)cc1OC` (stereo not drawn), the Potency entry in assay [1] and in assay [2] was “inactive” throughout.
With `Cc1cc(C)n2ncc(C(=O)NCc3ccco3)c2n1`, the Potency entry in assay [1] and in assay [2] was “inactive” throughout.
`O=C(Nc1ccc(S(=O)(=O)Nc2nccs2)cc1)[C@@H]1CC[C@H](C(=O)c2ccccc2)C1`: the Potency entry in assay [1] and in assay [2] was “inactive” in each case.
As to `CC(Cc1ccccc1)C(=O)Nc1ccc(Cl)cc1C(=O)O` (stereo not drawn), the Potency entry in assay [1] and in assay [2] was “inactive” throughout.
Take `COC(=O)C1CCN(C(=O)c2ccc3c(c2)ncn3-c2cccc(C)c2)CC1`: the Potency entry in assay [1] and in assay [2] was “inactive” in each case.
Turning to `Cc1cc(N[S+](=O)([O-])c2ccc(NC(=O)Cc3ccc(F)c(F)c3)cc2)no1`, the Potency entry in assay [1] and in assay [2] was “inactive” throughout.
On to `CCN1CCCC1Cn1c(-c2ccccc2)nc2c(N3CCOCC3)nc(C)nc21` (stereo not drawn), for which the Potency result in assay [1] and in assay [2] was “inactive” each time.
As for `O=C(Cn1nc(-c2cccnc2)ccc1=O)NCCc1ccccc1`, the Potency entry in assay [1] and in assay [2] was “inactive” in each case.
On to `Cc1ccc(S(=O)(=O)Nc2cnccc2C(=O)Nc2ccc(-n3cncn3)cc2)cc1`, for which the Potency entry in assay [1] and in assay [2] was “inactive” each time.
As for `O=S(=O)(c1ccc2c(c1)OCCO2)C1CCN(S(=O)(=O)c2c(F)cccc2F)CC1`, the Potency entry in assay [1] and in assay [2] was “inactive” each time.
In the case of `O=c1c2ccccc2nc2sc(Nc3ccc(Br)cc3)nn12`, the Potency entry in assay [1] and in assay [2] was “inactive” throughout.
For the compound `COC(=O)c1cccc(-c2noc(-c3ccccc3F)n2)c1`, the Potency entry in assay [1] and in assay [2] was “inactive” in each case.
`CCN(CC)c1ccc(NC(=O)CN(C)Cc2c(O)ccc3ccccc23)cc1`: the Potency result in assay [1] and in assay [2] was “inactive” in each case.
`Cc1nc(NC2CCCCC2)c2nc(-c3ccccc3)n(CCCN3CCOCC3)c2n1`: the Potency entry in assay [1] and in assay [2] was “inactive” in each case.
